# Data from PubChem BioAssay (NCI).
# About 79,000 compounds went through this panel and 15% of them were active in at least one assay; those are over-represented in the sample as a whole. Unmarked numbers belong to inactive results. Calls of active or inactive are those of the source. Cut-off read from the data, not from the text of the source: active = growth inhibition above about 70%; inactive = the rest.
# What was measured:
# [1] = NCI Yeast Anticancer Drug Screen. Data for the rad52 strain (AID 147);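 note: 0% = growth of vehicle-treated control cultures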; conditions: S. cerevisiae rad52 mutant growth inhibition, active compounds read high
# In short: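 Read-out: growth inhibition versus vehicle-treated controls. Cells were a DNA repair-deficient yeast strain treated with compounds.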
# [2] = NCI Yeast Anticancer Drug Screen. Data for the wt1 strain (AID 149);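 note: 0% = growth of vehicle-treated wt1 cultures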; conditions: S. cerevisiae wt1 strain (SPY 50644) growth inhibition, active compounds read high
# In short: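 wt1 yeast, compound-treated; % growth inhibition vs vehicle control.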
# [3] = NCI Yeast Anticancer Drug Screen. Data for the rad50EPP+ strain (AID 151);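 note: 0% = growth of vehicle-treated control cultures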; conditions: S. cerevisiae rad50 mutant strain, active compounds read high
# In short: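 Growth inhibition read against vehicle controls in rad50EPP+ yeast, a strain altered in DNA damage repair, after compound exposure.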
# [4] = NCI Yeast Anticancer Drug Screen. Data for the mgt1 strain (AID 153); conditions: S. cerevisiae mgt1 mutant growth inhibition, active compounds read high
# In short: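 mgt1 yeast grown with test compound; read-out is growth inhibition versus vehicle-treated cultures.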
# [5] = NCI Yeast Anticancer Drug Screen. Data for the rad50 strain (AID 155);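 note: 0% = growth of vehicle-only cultures of the same strain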; conditions: S. cerevisiae rad50 strain growth inhibition, active compounds read high
# In short: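 Genetically altered yeast (DNA repair pathway); compound treatment; growth inhibition vs vehicle ctrl.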
# [6] = NCI Yeast Anticancer Drug Screen. Data for the mec2-1 strain (AID 157); conditions: S. cerevisiae mec2-1 strain, active compounds read high
# In short: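 Yeast mec2-1 mutant treated with compound. Readout: growth inhibition vs vehicle controls.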
# [7] = NCI Yeast Anticancer Drug Screen. Data for the rad14 strain (AID 159);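 note: 0% = growth of vehicle-treated control cultures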; conditions: S. cerevisiae rad14 strain growth inhibition, active compounds read high
# In short: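 Test compounds were applied to a repair-deficient yeast strain. Its growth was then compared with that of cultures given vehicle alone, and inhibition was expressed relative to those controls.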
# [8] = NCI Yeast Anticancer Drug Screen. Data for the sgs1 mgt1 strain (AID 161);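 note: 0% = growth of cultures given vehicle only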; conditions: S. cerevisiae sgs1 mgt1 strain, active compounds read high
# In short: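 Mutant yeast exposed to compound; growth scored against vehicle-only wells.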
# [9] = NCI Yeast Anticancer Drug Screen. Data for the CLN2oe strain (AID 163);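 note: 0% = growth of vehicle-only control cultures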; conditions: S. cerevisiae CLN2oe strain, active compounds read high
# In short: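 Read-out: yeast growth inhibition, expressed relative to vehicle-only controls. The strain bears an engineered cell-cycle alteration.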
# [10] = NCI Yeast Anticancer Drug Screen. Data for the cln2 rad14 strain (AID 165);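 note: 0% = growth equal to vehicle treated cultures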; conditions: S. cerevisiae cln2 rad14 strain, active compounds read high
# In short: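 cln2 rad14 yeast strain; compound exposure; growth inhibition read vs vehicle controls.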
# [11] = NCI Yeast Anticancer Drug Screen. Data for the bub3 strain (AID 167); conditions: S. cerevisiae bub3 mutant strain, active compounds read high
# In short: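 Yeast carrying a defined mutation is treated with each compound, and growth is compared with that of vehicle-exposed cells to give inhibition.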
# [12] = NCI Yeast Anticancer Drug Screen. Data for the wt2 strain (AID 169);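 note: 0% = growth of vehicle-treated yeast cultures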; conditions: S. cerevisiae wt2 strain growth inhibition, active compounds read high
# In short: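 Read-out: growth inhibition versus vehicle-treated control cultures after compound exposure of the yeast strain.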
# [13] = NCI Yeast Anticancer Drug Screen. Data for the mlh1 strain (AID 171);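 note: 0% = growth of vehicle-treated control cultures of the same strain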; conditions: S. cerevisiae mlh1 strain growth inhibition, active compounds read high
# In short: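 Read-out: growth inhibition versus vehicle controls. Strain: engineered yeast with a defined DNA repair or cell cycle defect, compound-treated.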
# [14] = NCI Yeast Anticancer Drug Screen. Data for the sgs1 strain (AID 173);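 note: 0% = growth of vehicle-only control cultures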; conditions: S. cerevisiae sgs1 mutant, active compounds read high
# In short: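 Read-out: yeast growth inhibition relative to vehicle controls, following compound exposure of a strain with a defined DNA repair/cell cycle alteration.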
# [15] = NCI Yeast Anticancer Drug Screen. Data for the mlh1 rad18 strain (AID 175); conditions: S. cerevisiae mlh1 rad18 strain growth inhibition, active compounds read high
# In short: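 Yeast w/ defined DNA-repair lesions; compound exposure; growth vs vehicle controls → % inhibition.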
# [16] = NCI Yeast Anticancer Drug Screen. Data for the rad18 strain (AID 177); conditions: S. cerevisiae rad18 mutant growth inhibition, active compounds read high
# In short: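 Readout: growth inhibition vs vehicle controls. Cells: genetically altered yeast strain, DNA repair defect.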
# [17] = at 5.0 µM (retest, dose inferred, filed as 0.5)
# [18] = at 50.0 µM (retest, dose inferred, filed as 5.0)
smiles,measurement,setting,value
CCCCOc1ccc2nc(C)cc(N=[N+]=[N-])c2c1,growth inhibition,[1]; at 1.2 µM,8%
same,growth inhibition,[1]; at 3.7 µM,9%
same,growth inhibition,[1]; at 11.0 µM,14%
same,growth inhibition,[1]; at 33.0 µM,20%
same,growth inhibition,[1]; at 100.0 µM,86% (active)
same,growth inhibition,[2]; at 1.2 µM,11%
same,growth inhibition,[2]; at 3.7 µM,10%
same,growth inhibition,[2]; at 11.0 µM,11%
same,growth inhibition,[2]; at 33.0 µM,15%
same,growth inhibition,[2]; at 100.0 µM,69%
same,growth inhibition,[3]; at 1.2 µM,-1%
same,growth inhibition,[3]; at 3.7 µM,-3%
same,growth inhibition,[3]; at 11.0 µM,0%
same,growth inhibition,[3]; at 33.0 µM,10%
same,growth inhibition,[3]; at 100.0 µM,45%
same,growth inhibition,[4]; at 1.2 µM,6%
same,growth inhibition,[4]; at 3.7 µM,7%
same,growth inhibition,[4]; at 11.0 µM,12%
same,growth inhibition,[4]; at 33.0 µM,32%
same,growth inhibition,[4]; at 100.0 µM,90% (active)
same,growth inhibition,[5]; at 1.2 µM,4%
same,growth inhibition,[5]; at 3.7 µM,-4%
same,growth inhibition,[5]; [17],19%
same,growth inhibition,[5]; at 11.0 µM,-1%
same,growth inhibition,[5]; at 33.0 µM,33%
same,growth inhibition,[5]; [18],49%
same,growth inhibition,[5]; at 50.0 µM,19.7%
same,growth inhibition,[5]; at 100.0 µM,92% (active)
same,growth inhibition,[6]; at 1.2 µM,11%
same,growth inhibition,[6]; at 3.7 µM,8%
same,growth inhibition,[6]; [17],7%
same,growth inhibition,[6]; at 11.0 µM,14%
same,growth inhibition,[6]; at 33.0 µM,28%
same,growth inhibition,[6]; [18],-1%
same,growth inhibition,[6]; at 50.0 µM,23.8%
same,growth inhibition,[6]; at 100.0 µM,79% (active)
same,growth inhibition,[7]; at 1.2 µM,7%
same,growth inhibition,[7]; at 3.7 µM,5%
same,growth inhibition,[7]; at 11.0 µM,11%
same,growth inhibition,[7]; at 33.0 µM,48%
same,growth inhibition,[7]; at 100.0 µM,98% (active)
same,growth inhibition,[8]; [17],12%
same,growth inhibition,[8]; [18],-13%
same,growth inhibition,[8]; at 50.0 µM,91.2% (active)
same,growth inhibition,[9]; at 1.2 µM,7%
same,growth inhibition,[9]; at 3.7 µM,6%
same,growth inhibition,[9]; at 11.0 µM,12%
same,growth inhibition,[9]; at 33.0 µM,28%
same,growth inhibition,[9]; at 100.0 µM,64%
same,growth inhibition,[10]; [17],6%
same,growth inhibition,[10]; [18],70% (active)
same,growth inhibition,[10]; at 50.0 µM,40.8%
same,growth inhibition,[11]; at 1.2 µM,11%
same,growth inhibition,[11]; at 3.7 µM,9%
same,growth inhibition,[11]; [17],5%
same,growth inhibition,[11]; at 11.0 µM,12%
same,growth inhibition,[11]; at 33.0 µM,31%
same,growth inhibition,[11]; [18],33%
same,growth inhibition,[11]; at 50.0 µM,37%
same,growth inhibition,[11]; at 100.0 µM,87% (active)
same,growth inhibition,[12]; at 1.2 µM,7%
same,growth inhibition,[12]; at 3.7 µM,6%
same,growth inhibition,[12]; at 11.0 µM,10%
same,growth inhibition,[12]; at 33.0 µM,33%
same,growth inhibition,[12]; at 100.0 µM,93% (active)
same,growth inhibition,[13]; at 1.2 µM,7%
same,growth inhibition,[13]; at 3.7 µM,10%
same,growth inhibition,[13]; at 11.0 µM,13%
same,growth inhibition,[13]; at 33.0 µM,38%
same,growth inhibition,[13]; at 100.0 µM,97% (active)
same,growth inhibition,[14]; at 1.2 µM,12%
same,growth inhibition,[14]; at 3.7 µM,13%
same,growth inhibition,[14]; at 11.0 µM,15%
same,growth inhibition,[14]; at 33.0 µM,41%
same,growth inhibition,[14]; at 100.0 µM,96% (active)
same,growth inhibition,[15]; [17],8%
same,growth inhibition,[15]; [18],93% (active)
same,growth inhibition,[15]; at 50.0 µM,74.2% (active)
same,growth inhibition,[16]; at 1.2 µM,16%
same,growth inhibition,[16]; at 3.7 µM,19%
same,growth inhibition,[16]; at 11.0 µM,23%
same,growth inhibition,[16]; at 33.0 µM,51%
same,growth inhibition,[16]; at 100.0 µM,96% (active)
CC1(C)CC(=O)C(/C=N/c2nc(-c3ccc(Br)cc3)cs2)=C(O)C1,growth inhibition,[1]; at 1.2 µM,11%
same,growth inhibition,[1]; at 3.7 µM,20%
same,growth inhibition,[1]; at 11.0 µM,53%
same,growth inhibition,[1]; at 33.0 µM,95% (active)
same,growth inhibition,[1]; at 100.0 µM,97% (active)
same,growth inhibition,[2]; at 1.2 µM,1%
same,growth inhibition,[2]; at 3.7 µM,4%
same,growth inhibition,[2]; at 11.0 µM,17%
same,growth inhibition,[2]; at 33.0 µM,91% (active)
same,growth inhibition,[2]; at 100.0 µM,60%
same,growth inhibition,[3]; at 1.2 µM,5%
same,growth inhibition,[3]; at 3.7 µM,17%
same,growth inhibition,[3]; at 11.0 µM,51%
same,growth inhibition,[3]; at 33.0 µM,95% (active)
same,growth inhibition,[3]; at 100.0 µM,98% (active)
same,growth inhibition,[4]; at 1.2 µM,4%
same,growth inhibition,[4]; at 3.7 µM,6%
same,growth inhibition,[4]; at 11.0 µM,37%
same,growth inhibition,[4]; at 33.0 µM,96% (active)
same,growth inhibition,[4]; at 100.0 µM,98% (active)
same,growth inhibition,[5]; at 1.2 µM,3%
same,growth inhibition,[5]; at 3.7 µM,32%
same,growth inhibition,[5]; [17],-4%
same,growth inhibition,[5]; at 11.0 µM,48%
same,growth inhibition,[5]; at 33.0 µM,94% (active)
same,growth inhibition,[5]; [18],96% (active)
same,growth inhibition,[5]; at 50.0 µM,99% (active)
same,growth inhibition,[5]; at 100.0 µM,97% (active)
same,growth inhibition,[6]; at 1.2 µM,7%
same,growth inhibition,[6]; at 3.7 µM,11%
same,growth inhibition,[6]; [17],-10%
same,growth inhibition,[6]; at 11.0 µM,35%
same,growth inhibition,[6]; at 33.0 µM,96% (active)
same,growth inhibition,[6]; [18],97% (active)
same,growth inhibition,[6]; at 50.0 µM,97.5% (active)
same,growth inhibition,[6]; at 100.0 µM,98% (active)
same,growth inhibition,[7]; at 1.2 µM,6%
same,growth inhibition,[7]; at 3.7 µM,6%
same,growth inhibition,[7]; at 11.0 µM,36%
same,growth inhibition,[7]; at 33.0 µM,95% (active)
same,growth inhibition,[7]; at 100.0 µM,98% (active)
same,growth inhibition,[8]; [17],-8%
same,growth inhibition,[8]; [18],98% (active)
same,growth inhibition,[8]; at 50.0 µM,99.2% (active)
same,growth inhibition,[9]; at 1.2 µM,1%
same,growth inhibition,[9]; at 3.7 µM,7%
same,growth inhibition,[9]; at 11.0 µM,31%
same,growth inhibition,[9]; at 33.0 µM,93% (active)
same,growth inhibition,[9]; at 100.0 µM,97% (active)
same,growth inhibition,[10]; [17],65%
same,growth inhibition,[10]; [18],97% (active)
same,growth inhibition,[10]; at 50.0 µM,98.3% (active)
same,growth inhibition,[11]; at 1.2 µM,3%
same,growth inhibition,[11]; at 3.7 µM,3%
same,growth inhibition,[11]; [17],-22%
same,growth inhibition,[11]; at 11.0 µM,24%
same,growth inhibition,[11]; at 33.0 µM,96% (active)
same,growth inhibition,[11]; [18],98% (active)
same,growth inhibition,[11]; at 50.0 µM,98.8% (active)
same,growth inhibition,[11]; at 100.0 µM,98% (active)
